System: T1, DRAK1
T1 construct: gene STK17A
Details: concentration: 1 μM, replicates: in singlicate; n = 1
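Further: KINOMEscan kinase panel screen.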

SMILES | %Inh
CN1C(=O)C(Nc2ccccc2)=C(c2ccccc2)C1=O [SB-300079] | 0%
CCC(=O)c1c(-c2ccccc2)c2cc(Cl)ccc2c(=O)n1Cc1ccc(C(=O)O)cc1 | 0%
COc1cc(Nc2nccc(N3CCC(NC(=O)C(C)c4ccc(Cl)cc4)C3)n2)cc(OC)c1OC (stereo not drawn) [GSK1379757] | 0%
O=C(NCc1cccs1)c1cc(C(=O)c2c(Cl)cccc2Cl)c[nH]1 [GW823670] | 4%
Cl.c1ccc(Cn2cnc3cc(Nc4ncnc5ccccc45)ccc32)cc1 [GW272142] | 0%
COc1cc2ncn(-c3cc(OCc4ccc(S(C)(=O)=O)cc4)c(C(N)=O)s3)c2cc1OC [GW869979] | 0%
CCS(=O)c1ccc(-c2coc3ccc(-c4nnc(C)o4)cc23)cc1 (stereo not drawn) | 0%
O=C(Nc1n[nH]c2nc(-c3ccccc3)c(Br)cc12)C1CC1 [SB-708998] | 5%
Cl.NS(=O)(=O)c1cccc(Nc2cc(-c3ccc(F)cc3)n[nH]2)c1 [GW824645] | 0%
COC(=O)c1c(-c2ccccc2)c2cc(Br)ccc2c(=O)n1Cc1ccc(NC(=O)CCC(=O)O)cc1 | 0%
CCCNC(=O)Nc1ccc(Oc2ncnc3ccn(C)c23)cc1 | 0%
FC(F)(F)c1ccc(-c2ncn(CCCN3CCOCC3)c2-c2ccncc2)cc1 [SB-217780] | 15%
Cc1c(Cn2c(C)nn3c(=O)cc(N4CCO[C@H](C)C4)nc23)cccc1C(F)(F)F [GSK2373690] | 1%
COc1cccc(-n2cnc3c(N)ncnc32)c1 [SKF-97416] | 37%
Nc1nc(N)c2nc(-c3ccccc3)[nH]c2n1 [SKF-12778] | 8%
COc1ccc(CNC(=O)NC2CCN(c3ccnc(Nc4ccc(F)cc4)n3)C2)cc1 (stereo not drawn) [GSK1379706] | 6%
COc1cccc(C2=C(N(C)c3ccccc3)C(=O)NC2=O)c1 [SB-334865] | 0%
COc1ccc(-c2cc3c(C)nc(N)nc3n([C@H]3CC[C@H](OCCO)CC3)c2=O)cn1 | 16%

SMILES | %Inh
Nc1ncnc2c1ncn2-c1cccc2ccccc12 [SKF-97184] | 7%
Cc1ccc(-c2ccc3c(ccc4sc5c(c43)NC[C@@H](C)N=C5N(C)C)n2)cn1 | 0%
COc1cccc(C2=C(Nc3cccc(C(=O)O)c3)C(=O)NC2=O)c1 [SB-390770] | 0%
Cc1nc(N(C)[C@H]2CN(C(=O)CC#N)CC[C@H]2C)c2cc[nH]c2n1 | 0%
CN(C)c1cc(-c2ccc3c(N)n[nH]c3c2)nc(N)n1 [GSK2219329] | 36%
COc1ccc(-c2cc3c(C)nc(N)nc3n([C@H]3CC[C@H](O)CC3)c2=O)cn1 | 0%
OCCCNc1nccc(-c2c(-c3cccc(C(F)(F)F)c3)nn3cc(C(F)(F)F)ccc23)n1 [GW630813] | 0%
O=C(Nc1n[nH]c2cc(-c3ccccc3F)ccc12)C1CC1 [SB-733371] | 0%
Nc1nc(-c2ccccc2F)c(-c2ccnc3ccccc23)s1 [GW560459] | 0%
Cn1c(=O)c(F)c(Nc2ccc(I)cc2F)c2c(=O)n(OC[C@H](O)CO)cnc21 | 0%
Cc1cc(Nc2nc(-c3cccc(C)n3)nc3ccccc23)ccn1 [GW872411] | 0%
COc1cc2nccc(Nc3ccc(OCc4ccc(NC(C)=O)cc4)cc3)c2cc1OC.Cl [GW440135] | 7%
Cc1nnc(-c2ccc(C)c(-c3ccc(C(=O)O)cc3)c2)o1 [GW608005] | 0%
CCS(=O)(=O)c1ccc(OC)c(Nc2ncc(-c3ccc(F)cc3)o2)c1.Cl [GW591947] | 10%
CCc1ccc(-c2ccc3c(c2)-c2nn(C)cc2S(=O)(=O)N3C)cc1 | 0%
CCC(=O)c1c(-c2ccccc2)c2cc(Cl)ccc2c(=O)n1Cc1cc(S(C)(=O)=O)n(CCC(C)(C)O)n1 | 14%
C[C@@H]1CC[C@H](C(=O)NC2CCCCC2)CN1c1cc(-c2ccc3c(N)n[nH]c3c2)nc(N)n1 [GSK2291363] | 20%
O=c1cc(N2CCOCC2)nc2n(Cc3ccc(F)c(Cl)c3)ccn12 [GSK2297099] | 0%

System: T2, DRAK2
T2 construct: gene STK17B
Details: concentration: 1 μM, replicates: in singlicate; n = 1

SMILES | %Inh
CN1C(=O)C(Nc2ccccc2)=C(c2ccccc2)C1=O [SB-300079] | 0%
CCC(=O)c1c(-c2ccccc2)c2cc(Cl)ccc2c(=O)n1Cc1ccc(C(=O)O)cc1 | 2%
COc1cc(Nc2nccc(N3CCC(NC(=O)C(C)c4ccc(Cl)cc4)C3)n2)cc(OC)c1OC (stereo not drawn) [GSK1379757] | 0%
O=C(NCc1cccs1)c1cc(C(=O)c2c(Cl)cccc2Cl)c[nH]1 [GW823670] | 0%
Cl.c1ccc(Cn2cnc3cc(Nc4ncnc5ccccc45)ccc32)cc1 [GW272142] | 0%
COc1cc2ncn(-c3cc(OCc4ccc(S(C)(=O)=O)cc4)c(C(N)=O)s3)c2cc1OC [GW869979] | 23%
CCS(=O)c1ccc(-c2coc3ccc(-c4nnc(C)o4)cc23)cc1 (stereo not drawn) | 0%
O=C(Nc1n[nH]c2nc(-c3ccccc3)c(Br)cc12)C1CC1 [SB-708998] | 0%
Cl.NS(=O)(=O)c1cccc(Nc2cc(-c3ccc(F)cc3)n[nH]2)c1 [GW824645] | 0%
COC(=O)c1c(-c2ccccc2)c2cc(Br)ccc2c(=O)n1Cc1ccc(NC(=O)CCC(=O)O)cc1 | 0%
CCCNC(=O)Nc1ccc(Oc2ncnc3ccn(C)c23)cc1 | 12%
FC(F)(F)c1ccc(-c2ncn(CCCN3CCOCC3)c2-c2ccncc2)cc1 [SB-217780] | 6%
Cc1c(Cn2c(C)nn3c(=O)cc(N4CCO[C@H](C)C4)nc23)cccc1C(F)(F)F [GSK2373690] | 1%
COc1cccc(-n2cnc3c(N)ncnc32)c1 [SKF-97416] | 0%
Nc1nc(N)c2nc(-c3ccccc3)[nH]c2n1 [SKF-12778] | 0%
COc1ccc(CNC(=O)NC2CCN(c3ccnc(Nc4ccc(F)cc4)n3)C2)cc1 (stereo not drawn) [GSK1379706] | 0%
COc1cccc(C2=C(N(C)c3ccccc3)C(=O)NC2=O)c1 [SB-334865] | 0%
COc1ccc(-c2cc3c(C)nc(N)nc3n([C@H]3CC[C@H](OCCO)CC3)c2=O)cn1 | 14%

SMILES | %Inh
Nc1ncnc2c1ncn2-c1cccc2ccccc12 [SKF-97184] | 0%
Cc1ccc(-c2ccc3c(ccc4sc5c(c43)NC[C@@H](C)N=C5N(C)C)n2)cn1 | 0%
COc1cccc(C2=C(Nc3cccc(C(=O)O)c3)C(=O)NC2=O)c1 [SB-390770] | 0%
Cc1nc(N(C)[C@H]2CN(C(=O)CC#N)CC[C@H]2C)c2cc[nH]c2n1 | 0%
CN(C)c1cc(-c2ccc3c(N)n[nH]c3c2)nc(N)n1 [GSK2219329] | 0%
COc1ccc(-c2cc3c(C)nc(N)nc3n([C@H]3CC[C@H](O)CC3)c2=O)cn1 | 0%
OCCCNc1nccc(-c2c(-c3cccc(C(F)(F)F)c3)nn3cc(C(F)(F)F)ccc23)n1 [GW630813] | 0%
O=C(Nc1n[nH]c2cc(-c3ccccc3F)ccc12)C1CC1 [SB-733371] | 0%
Nc1nc(-c2ccccc2F)c(-c2ccnc3ccccc23)s1 [GW560459] | 3%
Cn1c(=O)c(F)c(Nc2ccc(I)cc2F)c2c(=O)n(OC[C@H](O)CO)cnc21 | 10%
Cc1cc(Nc2nc(-c3cccc(C)n3)nc3ccccc23)ccn1 [GW872411] | 0%
COc1cc2nccc(Nc3ccc(OCc4ccc(NC(C)=O)cc4)cc3)c2cc1OC.Cl [GW440135] | 0%
Cc1nnc(-c2ccc(C)c(-c3ccc(C(=O)O)cc3)c2)o1 [GW608005] | 1%
CCS(=O)(=O)c1ccc(OC)c(Nc2ncc(-c3ccc(F)cc3)o2)c1.Cl [GW591947] | 0%
CCc1ccc(-c2ccc3c(c2)-c2nn(C)cc2S(=O)(=O)N3C)cc1 | 0%
CCC(=O)c1c(-c2ccccc2)c2cc(Cl)ccc2c(=O)n1Cc1cc(S(C)(=O)=O)n(CCC(C)(C)O)n1 | 2%
C[C@@H]1CC[C@H](C(=O)NC2CCCCC2)CN1c1cc(-c2ccc3c(N)n[nH]c3c2)nc(N)n1 [GSK2291363] | 0%
O=c1cc(N2CCOCC2)nc2n(Cc3ccc(F)c(Cl)c3)ccn12 [GSK2297099] | 0%

Reference: PMC5540273 (PLoS ONE, 2017)
